The values that follow come from PubChem BioAssay (NCATS).

The target of test [1] is Glucocorticoid receptor (Homo sapiens) (UniProt P04150). Put plainly: GR-GFP Redistribution (AID 450;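 active means compounds whose dose series gives a full or clear partial fitted curve of increased nuclear translocation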; further: potency means the concentration at half of the fitted maximal effect). As to conditions: U2OS GR-GFP nuclear translocation, laser cytometry, 2 h.
For test [2] the target is unchanged. Put plainly: GR-EFC Redistribution (AID 451; calls by dose curve; further: potency means the concentration at half of the fitted maximal effect). As to conditions: CHO-K1 GR-EFC translocation, beta-gal luminescence, 2 h. In outline: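 Translocation of GR-ED fusion to nuclear EA restores b-gal, read by luminescence after 1 h room-temperature detection. Engineered CHO-K1 biosensor cells, 1,000/well, exposed 2 h at 37 C to titrations up to 46 uM final.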
Test [3] concerns the target Mitogen-activated protein kinase 10 (Mus musculus) (UniProt Q61831). Kind of test: JNK3 AlphaScreen Assay (AID 530; active means well fitted curve in either direction with a large enough effect, not every such curve was filed as active;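 further: kinase came from lysate of stimulated human HepG2 cells; signal reports phosphorylation of biotinylated GST-cJun 1-79 at Ser73 with 10 µM ATP; on the % scale 0 is the no-effect control and ±100 the full control effect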). In outline:
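Kinase buffer: 20 mM Tris-HCl pH 7.6, 10 mM MgCl2, 1 mM DTT, 0.1 mM Na3VO4, 0.01% Tween-20; ATP 10 uM. Substrate biotin-GST-cJun(1-79), enzyme from activated HepG2 lysates. Detection by Ser73 phospho-antibody AlphaScreen.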
Background: In Alpha technology, singlet oxygen from a donor bead excites a nearby acceptor bead.

Test [4] can be described thus: qHTS Assay for Lipid Storage Modulators (AID 1519; calls by dose curve). The following applies: Drosophila S3 cells, BODIPY lipid droplet/cell ratio, laser cytometry, cells loaded with oleic acid. In outline: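 Cells seeded at 5,000 per well were treated with compounds over a concentration series and loaded with oleic acid (400 uM, as added). Lipid droplet fluorescence (488 nm excitation, 500-530 nm channel) was read by laser-scanning cytometry and normalized to 20 uM Triacsin C.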
On the technique in general: In qHTS, concentration-response curves come from the screen itself.

For test [5], the target named is Ubiquitin carboxyl-terminal hydrolase 1 (Homo sapiens) (UniProt O94782). Put plainly: Inhibitors of USP1/UAF1: Pilot qHTS (AID 504865).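 Further: rhodamine fluorescence freed from ubiquitin-rhodamine substrate followed over time; top concentration of the series differs between compounds; on the % scale 0 is the no-effect control and ±100 the full control effect; nearly all actives have a fitted effect of over 35% in size.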 In outline:
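USP1/UAF1 complex at 1 nM preincubated 15 min at room temperature with compound, then Ub-Rho substrate added at 150 nM final. Fluorescence (480/540 nm) read kinetically in 50 mM HEPES pH 7.8, 0.5 mM EDTA, 1 mM TCEP, 0.1 mg/ml BSA, 0.01% Tween-20.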

Test [6] deals with DNA dC->dU-editing enzyme APOBEC-3G (Homo sapiens) (UniProt Q9HC16). Kind of test: qHTS for inhibitors of Vif-A3G interactions: Validation (AID 588379). Further: 0% is about no effect. Put shortly: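 Yellow fluorescence (Ex 488, Em 500-530) of Vif-coexpressing HeLa A3G-eYFP cells, scanned by Acumen cytometer, reports blocked A3G degradation. Cells plated at 700/well overnight at 37 deg C before compound addition, then a further overnight compound incubation at 37 deg C.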

In test [7] the test system is Zika virus NS2B-NS3 protease. Put plainly: Primary screen GU AMC qHTS for Zika virus inhibitors (AID 1347154).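 Further: 0% = no-inhibitor control and -100% = no-enzyme control; nearly all actives have a fitted effect of over 70% in size.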 Put shortly: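 Fluorogenic AMC-substrate cleavage by noncovalent NS2B-NS3 protease complex (25 nM, pH 8.0 Tris buffer with Tween 20) followed for 15 minutes at room temperature (~20% conversion). Percent inhibition from ex340/em450 signal change, fitted by 4-parameter Hill equation.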

Test [8] in a line: Primary qHTS for small molecule stabilizers of the endoplasmic reticulum resident proteome: Secreted ER Calcium Modulated Protein (SERCaMP) assay (AID 1508630). Further: on the % scale 0 is the no-effect control and ±100 the full control effect. Put shortly:
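The SH-SY5Y reporter protocol was run at 3 concentrations up to 38.3 uM (primary) or 11 concentrations (follow-up): 16 h compound, 100 nM thapsigargin for 4 h, then extracellular luciferase luminescence.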

Test [9] is described as follows: AP1 Signaling Pathway (AID 357; active means well fitted curve in either direction with a large enough effect, not every such curve was filed as active;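 further: ME-180 reporter cells stimulated with EGF at its EC50 level; on the % scale 0 is the no-effect control and ±100 the full control effect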). In outline: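 AP-1-bla ME-180 cells, Opti-MEM + 0.5% dialyzed FBS, plated overnight 37 °C. Cpd titration + EC50 EGF, 5 h 37 °C. CCF4 2.5 h RT; ex 405, em 460/530 ratio → %activity, AC50.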
The target in test [10] is Cytochrome P450 1A2 (Homo sapiens) (UniProt P05177). Kind of test: p450-cyp1a2 (AID 410; calls by dose curve;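 further: -100% = full effect of reference inhibitor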). Put shortly: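 20nM CYP1A2, 100uM Luciferin-ME (=Km), 100mM KPO4; cpd 10 min RT; +NADPH regen, 60 min RT; stop/detect 20 min; luminescence. Normalized to furafylline 57 uM = full inhibition.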
In test [11] the target is 3',5'-cyclic-AMP phosphodiesterase 4B (Homo sapiens) (UniProt Q07343). Put plainly: qHTS Assay for Inhibitors of PDE-IV (AID 607; active means well fitted activation curve with a large enough effect in the main read-out, with a control signal flat, not every such curve was filed as active; further: % of control where 0% means no effect). Put shortly:
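HEK293 ACTOne cells with CNG channel (1000/well), endogenous PDE4; membrane potential dye, compounds up to 22.9 uM final. Fluorescence Ex 535/Em 590; RO 20-1724 (100 uM final) as reference.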

The target of test [12] is Guanine nucleotide-binding protein G(i) subunit alpha-1 (Homo sapiens) (UniProt P63096). Put plainly: qHTS Assay for Inhibitors of RGS12 GoLoco Motif Activity (Green Fluorophore) (AID 879).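 Further: 0% = labeled peptide with Gαi1 and full inhibition = labeled peptide alone without protein; negative values mean loss of peptide binding seen as reduced polarization.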 In outline:
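A drop in FITC polarization marked displacement of the FITC-tagged RGS12 GoLoco peptide (10 nM) from Gαi1 (50 nM). Compounds were incubated 10 min at room temperature in Tris pH 7.5 buffer containing 150 mM NaCl, 0.1 mM GDP and 0.05% NP40; unlabeled peptide titration served as control.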

In test [13] the target is Cytochrome P450 3A4 (Homo sapiens) (UniProt P08684). Kind of test: qHTS Assay for Activators of Cytochrome P450 3A4 (AID 885). Further: nearly all actives have a fitted effect of over 65% in size. Put shortly: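 Human CYP3A4 dealkylates Luciferin-PPXE to luciferin, which luciferase detection converts to light. Substrate was at its KM (25uM), buffer 200mM KPO4, reaction 60 min at RT.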
Test [14] deals with Pyruvate kinase (Leishmania mexicana) (UniProt Q27686). Put plainly: qHTS Validation Assay for Inhibitors of Leishmania Mexicana Pyruvate Kinase (AID 945).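 Further: 0% = DMSO only neutral control wells.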 Put shortly:
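An endpoint luciferase assay: 0.2 nM LmPYK E451W turns over 0.5 mM PEP with 0.1 mM ADP for 1 h at room temperature, pH 7.2, before PKLight addition. Values are normalized to DMSO-only wells.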

The target of test [15] is Pyruvate kinase PKM (Homo sapiens) (UniProt P14618). Kind of test: qHTS Assay for Activators of Human Muscle Pyruvate Kinase (AID 954; active means well fitted curve in the direction sought with a large enough effect, not every such curve was filed as active;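 further: 0% = uninhibited enzyme and -100% = no enzyme or full thiadiazolimine inhibition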). Put shortly: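 Compound pinned into substrate mix (0.5 mM PEP, 0.1 mM ADP), then 0.1 nM PKM2 added; 1 h, RT. Stop/detection luciferase reagent added, luminescence read. Normalized to no-inhibition and no-enzyme or reference-inhibitor controls.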

Test [16] addresses Alpha-galactosidase A (Homo sapiens) (UniProt P06280). Kind of test: Counterscreen for Glucocerebrosidase Inhibitors: qHTS Assay for Human alpha-Galactosidase at pH 4.5 (AID 992). Further: 0% is about no effect. In outline: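 Steps: enzyme (2 nM final), then compound across 0.7 nM to 77 uM, then 80 uM fluorogenic galactopyranoside substrate; incubate 20 min at room temperature; quench at pH 10; measure fluorescence at 365/440 nm.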
A general note: Counterscreens check selectivity or assay interference.

Test [17] concerns the target alpha-glucosidase (Oryza sativa, rice) (UniProt Q653V4). Kind of test: Counterscreen for Glucocerebrosidase Inhibitors: qHTS Assay for Rice alpha-Glucosidase at pH 5.0 (AID 997).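 Further: 0% = full activity with enzyme and -100% = basal without enzyme.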 Put shortly: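 Endpoint fluorogenic assay at pH 5.0: compounds (0.7 nM to 77 uM) titrated against 4 nM rice enzyme and 400 uM 4-MU-alpha-glucoside for 20 min at room temperature; NaOH/glycine stop, read ex 365/em 440 nm, Hill-fitted AC50.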

For test [18], the target named is Alpha-galactosidase (Coffea arabica) (UniProt Q42656). Kind of test: Counterscreen for Glucocerebrosidase Inhibitors: qHTS Assay for Coffee Bean alpha-Galactosidase at pH 5.9 (AID 998).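 Further: plate controls were uninhibited enzyme for no effect and no-enzyme basal signal for full effect.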 Put shortly: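 Fluorogenic 4-MU substrate hydrolysis, 80 uM substrate and 2 nM coffee bean alpha-galactosidase, pH 5.9 citrate buffer, 20 min at room temperature, then NaOH/glycine stop. Titration 0.7 nM–77 uM, normalized to no-enzyme and enzyme controls, AC50 via Hill equation.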

Test [19] in a line: Stat Signaling Pathway (AID 446; active means well fitted curve in either direction with a large enough effect, not every such curve was filed as active;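 further: ME-180 cervical cancer cells given 40 pM IL-6 alongside compound; SIE-controlled beta-lactamase reporter measured as 460/530 nm FRET emission ratio; on the % scale 0 is the no-effect control and ±100 the full control effect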). In outline:
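Normalization used AC90 stimulation (300 pM IL-6) and AC90 inhibition (125 nM pan-JAK inhibitor at 40 pM IL-6). The underlying signal is SIE-driven beta-lactamase in ME-180 cells after 5 h IL-6 exposure with compound.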

The target of test [20] is Cytochrome P450 2D6 (Homo sapiens) (UniProt P10635). Kind of test: qHTS Assay for Inhibitors and Substrates of Cytochrome P450 2D6 (AID 891). Further: potency means the concentration at half of the fitted maximal effect; nearly all actives have a fitted effect of over 60% in size. Put shortly:
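Luminescent read-out of luciferin formed by 5 nM human CYP2D6 demethylating 30 uM Luciferin-ME EGE (Km level) over 60 min at room temperature after NADPH regeneration addition. Data normalized to full inhibition by 1.43 uM quinidine.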

[21] abbreviates: measured here: cell count channel max response.
[22] abbreviates: measured here: lipid channel max response.

“And” between values parts separate entries of the source, which are not always exact repeats. Equal values may be shown once. Results filed as inconclusive are left out. The source made the active and inactive calls. Unless noted, the call rests on the fitted dose curve; in most records, active means well fitted curve in the direction sought with a large enough effect; inconclusive means small, poorly fitted or top-dose-only effect, or another doubt; inactive means no such curve, though single readings can be large; an effect the other way counts as inactive or inconclusive.

Chain of Glucocorticoid receptor (Homo sapiens) (P04150 whole entry, looked up, the tested form may be a part): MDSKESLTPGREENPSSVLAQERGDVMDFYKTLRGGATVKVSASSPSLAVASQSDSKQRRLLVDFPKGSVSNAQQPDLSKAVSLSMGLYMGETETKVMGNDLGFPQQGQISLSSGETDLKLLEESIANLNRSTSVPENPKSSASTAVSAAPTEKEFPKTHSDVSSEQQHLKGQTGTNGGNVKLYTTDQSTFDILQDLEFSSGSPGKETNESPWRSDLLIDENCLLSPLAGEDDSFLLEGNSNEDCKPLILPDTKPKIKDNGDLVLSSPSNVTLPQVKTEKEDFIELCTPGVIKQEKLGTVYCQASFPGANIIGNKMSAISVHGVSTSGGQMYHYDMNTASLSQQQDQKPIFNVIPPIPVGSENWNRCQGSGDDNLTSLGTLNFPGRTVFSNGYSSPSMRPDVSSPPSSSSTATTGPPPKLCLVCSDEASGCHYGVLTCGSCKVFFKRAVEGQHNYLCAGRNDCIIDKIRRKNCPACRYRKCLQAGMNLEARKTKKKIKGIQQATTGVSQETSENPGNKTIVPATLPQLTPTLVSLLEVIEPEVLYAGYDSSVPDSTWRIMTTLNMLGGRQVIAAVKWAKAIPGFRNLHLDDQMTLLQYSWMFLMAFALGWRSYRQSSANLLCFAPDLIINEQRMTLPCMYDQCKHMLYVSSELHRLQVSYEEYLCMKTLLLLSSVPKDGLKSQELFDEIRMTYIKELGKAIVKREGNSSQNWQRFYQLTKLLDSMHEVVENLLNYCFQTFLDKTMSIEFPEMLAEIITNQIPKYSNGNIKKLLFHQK
Chain of Ubiquitin carboxyl-terminal hydrolase 1 (Homo sapiens) (O94782 whole entry, looked up): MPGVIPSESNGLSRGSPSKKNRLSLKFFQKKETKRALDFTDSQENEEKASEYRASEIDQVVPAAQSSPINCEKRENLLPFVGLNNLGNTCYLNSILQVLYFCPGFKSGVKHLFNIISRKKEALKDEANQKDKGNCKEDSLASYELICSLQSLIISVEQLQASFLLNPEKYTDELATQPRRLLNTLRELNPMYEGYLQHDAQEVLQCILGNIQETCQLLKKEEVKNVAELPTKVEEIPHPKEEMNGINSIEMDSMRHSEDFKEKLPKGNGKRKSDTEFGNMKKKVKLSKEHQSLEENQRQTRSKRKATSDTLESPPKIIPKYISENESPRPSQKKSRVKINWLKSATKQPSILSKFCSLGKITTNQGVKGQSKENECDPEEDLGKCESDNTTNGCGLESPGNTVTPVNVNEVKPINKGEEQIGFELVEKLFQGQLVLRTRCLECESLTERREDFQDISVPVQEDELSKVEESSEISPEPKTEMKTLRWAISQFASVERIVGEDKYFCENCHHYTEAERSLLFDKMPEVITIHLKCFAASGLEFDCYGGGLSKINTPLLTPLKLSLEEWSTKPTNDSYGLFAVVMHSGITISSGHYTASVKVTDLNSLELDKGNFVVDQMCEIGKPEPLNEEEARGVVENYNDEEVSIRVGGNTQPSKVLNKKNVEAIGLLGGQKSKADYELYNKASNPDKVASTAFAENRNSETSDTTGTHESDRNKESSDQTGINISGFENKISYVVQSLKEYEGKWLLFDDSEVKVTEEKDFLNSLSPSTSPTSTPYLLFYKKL
Chain of Cytochrome P450 1A2 (Homo sapiens) (P05177 whole entry, looked up): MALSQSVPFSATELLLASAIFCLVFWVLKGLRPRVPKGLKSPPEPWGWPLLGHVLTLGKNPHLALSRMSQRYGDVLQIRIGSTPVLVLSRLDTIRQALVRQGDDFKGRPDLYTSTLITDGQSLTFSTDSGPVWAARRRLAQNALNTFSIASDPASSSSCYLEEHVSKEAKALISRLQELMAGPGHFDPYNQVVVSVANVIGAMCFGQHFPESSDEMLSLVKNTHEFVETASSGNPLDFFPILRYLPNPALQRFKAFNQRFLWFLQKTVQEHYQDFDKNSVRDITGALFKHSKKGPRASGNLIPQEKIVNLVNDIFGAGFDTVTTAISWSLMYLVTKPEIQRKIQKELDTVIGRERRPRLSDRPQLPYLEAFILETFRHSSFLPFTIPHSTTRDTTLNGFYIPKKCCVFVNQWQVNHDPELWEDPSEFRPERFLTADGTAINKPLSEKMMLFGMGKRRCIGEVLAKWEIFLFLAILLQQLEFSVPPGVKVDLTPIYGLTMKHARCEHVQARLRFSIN
Chain of DNA dC->dU-editing enzyme APOBEC-3G (Homo sapiens) (Q9HC16 whole entry, looked up): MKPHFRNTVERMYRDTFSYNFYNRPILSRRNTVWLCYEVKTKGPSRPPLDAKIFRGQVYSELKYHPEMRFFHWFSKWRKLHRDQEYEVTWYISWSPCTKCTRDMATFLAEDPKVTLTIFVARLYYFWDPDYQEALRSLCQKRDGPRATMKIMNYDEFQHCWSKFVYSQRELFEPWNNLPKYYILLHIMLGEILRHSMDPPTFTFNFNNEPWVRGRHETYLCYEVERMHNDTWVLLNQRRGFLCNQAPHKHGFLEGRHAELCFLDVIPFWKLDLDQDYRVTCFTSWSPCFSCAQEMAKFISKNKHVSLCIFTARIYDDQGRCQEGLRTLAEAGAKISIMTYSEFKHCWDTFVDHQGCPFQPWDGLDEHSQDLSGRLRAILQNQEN
Chain of 3',5'-cyclic-AMP phosphodiesterase 4B (Homo sapiens) (Q07343 whole entry, looked up): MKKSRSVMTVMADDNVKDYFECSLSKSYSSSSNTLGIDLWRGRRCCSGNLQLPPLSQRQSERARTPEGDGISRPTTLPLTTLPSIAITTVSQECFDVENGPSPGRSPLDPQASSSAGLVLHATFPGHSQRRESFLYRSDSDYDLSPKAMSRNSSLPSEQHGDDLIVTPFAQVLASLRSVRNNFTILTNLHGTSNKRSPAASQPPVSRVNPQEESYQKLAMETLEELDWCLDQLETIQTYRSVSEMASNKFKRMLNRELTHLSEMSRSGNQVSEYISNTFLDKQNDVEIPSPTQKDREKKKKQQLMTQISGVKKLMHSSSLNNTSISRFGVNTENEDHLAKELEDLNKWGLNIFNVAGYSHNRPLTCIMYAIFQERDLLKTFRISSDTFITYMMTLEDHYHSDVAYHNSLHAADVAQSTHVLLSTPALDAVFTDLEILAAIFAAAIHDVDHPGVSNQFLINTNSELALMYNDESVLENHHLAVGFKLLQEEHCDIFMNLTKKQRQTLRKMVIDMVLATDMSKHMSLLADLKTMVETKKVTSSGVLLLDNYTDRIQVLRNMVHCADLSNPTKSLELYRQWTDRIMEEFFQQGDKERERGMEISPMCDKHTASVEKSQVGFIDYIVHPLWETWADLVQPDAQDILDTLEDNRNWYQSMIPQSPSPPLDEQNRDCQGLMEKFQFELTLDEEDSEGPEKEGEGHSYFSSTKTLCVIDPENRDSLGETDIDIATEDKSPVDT
Chain of Guanine nucleotide-binding protein G(i) subunit alpha-1 (Homo sapiens) (P63096 whole entry, looked up): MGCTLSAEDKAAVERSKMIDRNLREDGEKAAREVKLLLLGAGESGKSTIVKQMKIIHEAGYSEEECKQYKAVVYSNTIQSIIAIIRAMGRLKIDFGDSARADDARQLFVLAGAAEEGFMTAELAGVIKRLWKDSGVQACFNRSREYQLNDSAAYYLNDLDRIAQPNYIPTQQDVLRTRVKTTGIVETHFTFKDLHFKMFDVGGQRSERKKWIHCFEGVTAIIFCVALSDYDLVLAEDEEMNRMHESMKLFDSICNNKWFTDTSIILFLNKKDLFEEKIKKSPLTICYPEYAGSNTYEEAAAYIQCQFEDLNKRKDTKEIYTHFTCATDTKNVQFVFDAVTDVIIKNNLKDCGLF
Chain of Pyruvate kinase (Leishmania mexicana) (Q27686 2-499 E452W): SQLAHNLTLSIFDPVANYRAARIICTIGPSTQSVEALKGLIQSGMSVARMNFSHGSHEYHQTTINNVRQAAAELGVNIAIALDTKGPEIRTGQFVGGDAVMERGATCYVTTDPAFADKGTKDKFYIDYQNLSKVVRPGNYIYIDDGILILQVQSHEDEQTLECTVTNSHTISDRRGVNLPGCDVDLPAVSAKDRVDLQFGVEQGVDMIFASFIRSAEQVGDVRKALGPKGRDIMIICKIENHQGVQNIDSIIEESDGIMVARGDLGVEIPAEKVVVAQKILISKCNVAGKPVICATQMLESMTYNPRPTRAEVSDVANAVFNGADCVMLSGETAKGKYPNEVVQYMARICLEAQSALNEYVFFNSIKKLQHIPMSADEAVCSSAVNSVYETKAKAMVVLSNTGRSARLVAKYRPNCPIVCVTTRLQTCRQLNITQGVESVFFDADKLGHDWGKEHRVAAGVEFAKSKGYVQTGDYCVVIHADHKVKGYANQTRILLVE
Chain of Cytochrome P450 3A4 (Homo sapiens) (P08684 whole entry, looked up): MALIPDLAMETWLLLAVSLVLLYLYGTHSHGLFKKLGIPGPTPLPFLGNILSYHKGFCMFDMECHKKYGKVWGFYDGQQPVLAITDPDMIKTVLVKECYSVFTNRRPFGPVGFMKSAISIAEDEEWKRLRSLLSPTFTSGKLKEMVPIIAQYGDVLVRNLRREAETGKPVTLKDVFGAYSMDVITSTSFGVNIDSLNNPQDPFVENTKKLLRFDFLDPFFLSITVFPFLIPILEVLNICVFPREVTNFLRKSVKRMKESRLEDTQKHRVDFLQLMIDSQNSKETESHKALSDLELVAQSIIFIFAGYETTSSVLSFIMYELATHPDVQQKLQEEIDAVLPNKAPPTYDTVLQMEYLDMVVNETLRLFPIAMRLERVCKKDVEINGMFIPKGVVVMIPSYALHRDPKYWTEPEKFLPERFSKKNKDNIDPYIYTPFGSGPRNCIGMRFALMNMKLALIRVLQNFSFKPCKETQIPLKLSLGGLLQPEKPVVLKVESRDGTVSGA
Chain of Alpha-galactosidase (Coffea arabica) (Q42656 whole entry, looked up): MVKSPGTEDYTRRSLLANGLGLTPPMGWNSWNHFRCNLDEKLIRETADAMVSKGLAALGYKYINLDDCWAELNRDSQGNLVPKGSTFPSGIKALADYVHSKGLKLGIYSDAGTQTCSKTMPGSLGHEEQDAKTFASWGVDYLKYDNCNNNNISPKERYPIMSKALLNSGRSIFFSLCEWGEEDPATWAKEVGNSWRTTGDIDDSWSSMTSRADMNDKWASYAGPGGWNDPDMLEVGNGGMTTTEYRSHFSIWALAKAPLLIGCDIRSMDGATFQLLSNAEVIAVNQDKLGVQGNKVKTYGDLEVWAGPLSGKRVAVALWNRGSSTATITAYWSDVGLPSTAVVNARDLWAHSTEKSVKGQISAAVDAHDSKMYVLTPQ

Take `CC(C)NC[C@H](O)c1ccc(N)c(C#N)c1`: the Potency in [1] and in [2] was > 46 µM (inactive) each time. In addition, in test [3], the result was inactive. For the same compound, in [4] (at 57.5 µM (top of the series)), the activity change, negative = inhibition was 11.2% (inactive). Besides, the results for the max response in test [4] (setting [21]) and in [4] (setting [22]) were 17.3% and 26.1%, respectively. For the same compound, the Potency entry in test [5], in test [6], in [7] and in [8] was “inactive” in each case.

Turning to `C=CCN1CC[C@@]23c4c5ccc(O)c4O[C@H]2/C(=N\N=C2/CC[C@@]4(O)[C@H]6Cc7ccc(O)c8c7[C@@]4(CCN6CC=C)[C@@H]2O8)CC[C@]3(O)[C@@H]1C5`, the outcome in test [9], in [3], in test [12], in [14], in test [15] and in test [16] was inactive. For the same compound, the compound was called inactive in [17] and in test [18]. The Potency result in test [10], in [11], in [13], in [5], in test [6] and in [7] was “inactive” each time. In [8], the Potency result is “inactive”. Moreover, the Potency in test [1] and in test [2] was > 46 µM (inactive) throughout. Also, the activity change, negative = inhibition in test [4] (at 57.5 µM (top of the series)) is 1.28% (inactive). Moreover, the max response was 10.9% in test [4] (setting [21]) and 11.9% in [4] (setting [22]).

As to `c1ccc2c(c1)OC[C@@H](C1=NCCN1)O2`, the Potency entry in [10], in [11], in [5], in test [6], in test [7] and in test [8] was “inactive” throughout. The call in test [19], in test [12], in test [14], in [15], in test [16] and in test [17] was inactive. Further, in [18], the compound was classed as inactive. In addition, the Potency in test [1] is > 46 µM (inactive) and > 20.6 µM (inactive); in test [2], > 46 µM (inactive) and > 20.6 µM (inactive); in test [20] it was 0.631 µM (active). For the same compound, the activity change, negative = inhibition in test [4] (at 25.7 µM (top of the series)) is 1.16% (inactive). Further, the results for the max response in [4] (setting [21]) and in test [4] (setting [22]) were -0.675% and -5.05%, respectively.

As for `O=C(O)/C=C\CO`, the Potency in test [1] and in test [2] was > 46 µM (inactive) throughout. The outcome in test [3] was inactive. Besides, the Potency result in [11], in test [5], in [6], in test [7] and in test [8] was “inactive” in each case. Besides, the activity change, negative = inhibition in [4] (at 57.5 µM (top of the series)) is 3.52% (inactive). The results for the max response in [4] (setting [21]) and in test [4] (setting [22]) were -10.2% and -9.77%, respectively.

Consider `Oc1ccc2c3c1O[C@H]1c4[nH]c5c(c4C[C@@]4(O)[C@@H](C2)N(CC2CC2)CC[C@]314)C[C@]1(O)[C@H]2Cc3ccc(O)c4c3[C@@]1(CCN2CC1CC1)[C@@H]5O4`, for which the Potency in test [1] and in test [2] was > 46 µM (inactive) in each case. Besides, the Potency result in [11], in test [6], in [7] and in test [8] was “inactive” throughout. Moreover, the activity change, negative = inhibition in [4] (at 57.5 µM (top of the series)) was -0.108% (inactive). Besides, the results for the max response in [4] (setting [21]) and in [4] (setting [22]) were 16.4% and 18.7%, respectively.
